Results filed as inconclusive are left out. A call without a number means that no potency is given here. Activity calls are given as the source filed them. The call rests on the fitted dose curve; in most records, active means well fitted inhibition curve with a large enough effect; inconclusive means small, poorly fitted or top-dose-only effect; inactive means no such curve, though single readings can be large or run the other way.

Among the data in PubChem BioAssay (NCATS) are Potency values, retold here.

The target in test [1] is Retinaldehyde dehydrogenase 3 (Homo sapiens) (UniProt P47895). Put plainly: qHTS for Inhibitors of the Aldehyde Dehydrogenase Family (ALDH1A3) Confirmatory screens (AID 2061311). Further: potency means the concentration at half of the fitted maximal effect; nearly all actives have a fitted effect of over 60% in size. The following applies: ALDH inhibition qHTS; series mostly up to 46 µM. On the technique in general: In qHTS, concentration-response curves come from the screen itself.
The target is the same in test [2]. Put plainly: qHTS for Inhibitors of the Aldehyde Dehydrogenase Family (ALDH1A3) Primary screen (AID 2061315). Conditions: ALDH inhibition qHTS; series mostly up to 56 µM.
Test [3] deals with Aldehyde dehydrogenase 1A1 (Homo sapiens) (UniProt P00352). Put plainly: qHTS for Inhibitors of the Aldehyde Dehydrogenase Family (ALDH1A1) Confirmatory screens (AID 2061316). Further: potency means the concentration at half of the fitted maximal effect; nearly all actives have a fitted effect of over 65% in size. The following applies: ALDH inhibition qHTS; series mostly up to 47.3 µM.
In test [4] the target is Retinal dehydrogenase 2 (Homo sapiens) (UniProt O94788). Kind of test: qHTS for Inhibitors of the Aldehyde Dehydrogenase Family (ALDH1A2) Confirmation screens (AID 2061314). Further: nearly all actives have a fitted effect of over 65% in size. Further: potency means the concentration at half of the fitted maximal effect. Conditions: ALDH1A2 enzyme inhibition qHTS confirmation; series mostly up to 45.9 µM.
Test [5] addresses Retinaldehyde dehydrogenase 3 (Homo sapiens) (UniProt P47895). Put plainly: qHTS for Inhibitors of the Aldehyde Dehydrogenase Family (ALDH1A3) Validation screen (AID 2061312). Further: nearly all actives have a fitted effect of over 45% in size. The following applies: ALDH1A3 enzyme inhibition qHTS validation, fluorescence; series mostly up to 84.7 µM.

On to `O=C1CCCC2=C1C(c1cccnc1Br)N=C(Nc1nc3ccccc3o1)N2` (centres undefined), for which the Potency in test [1] is 20.1 µM (active); in test [3], 11.3 µM (active). For the same molecule, in test [2], the Potency result was “inactive”.

For the molecule `CN(Cc1ccco1)Cc1ccc(O)c2ncccc12`, the Potency was 11.3 µM (active) in test [1] and 2.52 µM (active) in test [4]. Besides, the Potency entry in test [2] is “inactive”.

Regarding `COc1ccc(C(=O)c2ccc(-c3no[n+]([O-])c3C#N)cc2)cc1`, the Potency in test [1] was 2.51 µM (active); in test [4], 12.6 µM (active); in test [3], 5.65 µM (active). Moreover, the Potency result in test [2] is “inactive”.

As for `C=CC(=O)N1CCC[C@@H](n2nc(-c3cccc(C(=O)Nc4ccc(C(C)C)c(C)c4)c3)c3c(N)ncnc32)C1`, the Potency result in test [5] and in test [2] was “inactive” throughout.

Turning to `C=CC(N)CCC(=O)O` (centres undefined), the Potency entry in test [5] was “inactive”.

Take `CCOC(=O)c1ccccc1NC(=O)c1cnc(N2CCOCC2)c2ccccc12`: the Potency entry in test [4] was “inactive”.

For `COc1ccc(S(=O)(=O)NCC(c2ccc(N(C)C)cc2)N2CCOCC2)cc1` (centres undefined), the Potency result in test [4] is “inactive”.

Take `Cn1cnc(S(=O)(=O)N2CCC(C(=O)Nc3ccc(OC(F)(F)F)cc3)CC2)c1`: the Potency result in test [4] is “inactive”.

With `COC(=O)c1cc(C)nc2c1c(=O)nc(SCc1cccc(C)c1)n2C1CC1`, in test [4], the Potency result is “inactive”.

Consider `CCOc1ccccc1NC(=O)c1cnc(N2CCOCC2)c2ccccc12`, for which, in test [4], the Potency result is “inactive”.

As to `Cc1nn(-c2ccc3nnc(C)n3n2)c(C)c1CCC(=O)Nc1ccc(OC(F)(F)F)cc1`, the Potency result in test [4] is “inactive”.

As for `COc1cncc(Nc2cnc3ccc(-c4ccc(F)cc4)nn23)c1`, the Potency result in test [4] is “inactive”.

In the case of `O=C(NCC(=O)N1CCOCC1)c1ccc(-c2cccc(C(F)(F)F)c2)cc1`, in test [4], the Potency result was “inactive”.

Consider `CCOc1ccc(CNC(=O)C2CCCCN2S(=O)(=O)c2ccc(F)cc2)cc1OC` (centres undefined), for which the Potency entry in test [4] is “inactive”.

As for `O=C(O)C1(Oc2ccc(Cl)cc2)CCN(c2cnccn2)CC1`, the Potency result in test [4] is “inactive”.

Regarding `O=C1COCCN1C1CCN(S(=O)(=O)c2cccc(C(F)(F)F)c2)CC1`, the Potency result in test [4] is “inactive”.

`CCN(CC)CCNC(=O)CN1C(=O)COc2ccc(S(=O)(=O)N3CCOCC3)cc21`: in test [4], the Potency entry was “inactive”.

Turning to `CN(CC(=O)Nc1ccc(OC(F)(F)F)cc1)S(=O)(=O)c1ccc2c(c1)CCC(=O)N2`, the Potency entry in test [4] was “inactive”.

For the molecule `CN(Cc1ccccc1C(F)(F)F)C(=O)c1ccc(Cl)nc1`, in test [4], the Potency result is “inactive”.

`COC(=O)c1ccccc1NC(=O)CCCS(=O)(=O)c1nc(-c2ccccc2OC)cc(C(F)(F)F)n1`: the Potency result in test [4] was “inactive”.

As to `Cc1cccn2c(=O)c3cc(C#N)c(=O)n(-c4nnc(SCc5ccc(Cl)cc5)s4)c3nc12`, the Potency result in test [4] is “inactive”.

Take `Cc1cc(C)n2nc(CNS(=O)(=O)c3ccc(Cl)cc3)nc2n1`: the Potency result in test [4] was “inactive”.

As for `CCOCc1cc(CN2CCN(c3cccc(C(F)(F)F)c3)CC2)c(O)c2ncccc12`, the Potency result in test [4] is “inactive”.

As to `CC(C)NS(=O)(=O)c1ccc(OCC(=O)N2CCN(c3cccc(Cl)c3)CC2)cc1`, the Potency result in test [4] is “inactive”.

In the case of `O=C(NCC(=O)N1CCOCC1)c1cccc(-c2ccc(C(F)(F)F)cc2)c1`, the Potency result in test [4] was “inactive”.

Take `COc1ccccc1CCNc1ncnc2c1nnn2C`: in test [4], the Potency result is “inactive”.

`CCOc1ccc(S(=O)(=O)N2CCN(c3ccccc3)CC2)cc1C(N)=O`: in test [4], the Potency result was “inactive”.

On to `COc1ccc(N(C)C(=O)c2cn(C)c(=O)c3cc(OC)c(OC)cc23)cc1`, for which the Potency result in test [4] is “inactive”.

Regarding `COc1ccc(OC)c(NC(=O)CSc2nnc3ccc4ccccc4n23)c1`, in test [4], the Potency entry is “inactive”.

On to `COc1cc(-c2noc(-c3ccc(NC4CCCCC4)c([N+](=O)[O-])c3)n2)cc(OC)c1OC`, for which the Potency entry in test [4] was “inactive”.

With `COc1ccc(OC)c(CNC(=O)C2CCCCN2S(=O)(=O)c2ccc(F)cc2)c1` (centres undefined), the Potency entry in test [4] was “inactive”.

As for `CCc1nn2c(=O)c(S(=O)(=O)Nc3ccc(Br)cc3F)c(C)nc2s1`, the Potency entry in test [4] is “inactive”.

For the molecule `Cc1cccc(-c2nc3c(cnn3-c3ccccc3)c(=O)n2-c2ccc(Cl)cc2)c1`, the Potency result in test [4] was “inactive”.

With `CCOc1ccc(-c2cc(C(=O)NC(C)c3ccccc3)c3ccccc3n2)cc1` (centres undefined), the Potency result in test [4] is “inactive”.

For `COC(=O)c1cc(C)nc2c1c(=O)nc(SCc1ccccc1C)n2C1CC1`, the Potency result in test [4] was “inactive”.

With `Cc1ccc(S(=O)(=O)N2CCC(C(=O)Nc3ccc(Oc4ccccc4)cc3)CC2)cc1`, in test [4], the Potency result was “inactive”.

As to `O=C(CC1N=C2c3ccccc3N=C(SCc3cccc(F)c3)N2C1=O)NCc1cccs1` (centres undefined), the Potency result in test [4] was “inactive”.

As to `COc1cccc(-c2cccc(C(=O)N3CCN([S+](=O)([O-])c4ccccc4)CC3)c2)c1`, the Potency result in test [4] is “inactive”.

Take `COc1cccc(-c2ccc(C(=O)N3CCC(N[S+](=O)([O-])CCC(F)(F)F)CC3)cc2)c1`: the Potency entry in test [4] is “inactive”.

Regarding `COc1cc(C(=O)NCC(c2ccco2)S(=O)(=O)c2ccccc2)cc(OC)c1OC` (centres undefined), the Potency entry in test [4] is “inactive”.

`COc1ccc(S(=O)(=O)N2CCC(N(C(=O)C3CC3)C3CCOCC3)CC2)cc1`: the Potency entry in test [4] is “inactive”.
